# Experimental data published in PubChem BioAssay (NCATS).
# Several values for one entry are separate records, joined by “and”; a condition that tells them apart may be missing. Equal entries are not always repeated. Records with an inconclusive call do not appear. More than one record can exist for a structure, and the calls need not agree. Activity calls are given as the source filed them. Unless noted, calls follow the shape of the full dose curve.
# Key:
# [1] = biological target: Androgen receptor (Homo sapiens) (UniProt P10275); assay: qHTS assay for small molecule agonists of androgen receptor signaling (AID 588515; active = well fitted curve in the direction sought with a large enough effect in the signal ratio, with a control signal flat; the % refers to the signal ratio; also: % is scaled to controls: 0 for no effect and ±100 for the full control effect); conditions: AR-UAS-bla HEK293, beta-lactamase ratio, agonist 16 h; stronger effect = higher value
# Procedure, shortened: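 Stimulation of an AR-responsive β-lactamase reporter in GripTite HEK293 cells was measured after 16 h compound exposure at 37 °C, via CCF4 fluorescence after 2 h RT. EC50 from Hill fits, normalized to R1881 at 30 nM.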
# [2] = biological target: Androgen receptor (Homo sapiens) (UniProt P10275); assay: qHTS assay for small molecule antagonists of androgen receptor signaling (AID 588516; active = well fitted curve in the direction sought with a large enough effect in the signal ratio, with a control signal flat, not every such curve was filed as active; the % refers to the signal ratio; also: % is scaled to controls: 0 for no effect and ±100 for the full control effect); conditions: AR-UAS-bla HEK293, beta-lactamase ratio, antagonist mode, 16 h; series mostly up to 76.8 µM
# Procedure, shortened: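 AR-UAS-bla GripTite HEK 293 cells (2000/well) treated with compound titrations plus 10 nM R1881 for 16 h at 37C. Beta-lactamase read by CCF4 FRET (460/530 nm); IC50 from Hill fits, normalized to R1881 and DMSO control wells.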
# [3] = biological target: Bile acid receptor (Homo sapiens) (UniProt Q96RI1); assay: qHTS assay for small molecule antagonists of farnesoid X receptor signaling (AID 588526); conditions: HEK293T FXR-UAS-bla, beta-lactamase ratio, antagonist mode; series mostly up to 76.7 µM; also: potency is read from the fitted curve at half-maximal effect
# Chain of Bile acid receptor (Homo sapiens) (Q96RI1 whole entry, looked up): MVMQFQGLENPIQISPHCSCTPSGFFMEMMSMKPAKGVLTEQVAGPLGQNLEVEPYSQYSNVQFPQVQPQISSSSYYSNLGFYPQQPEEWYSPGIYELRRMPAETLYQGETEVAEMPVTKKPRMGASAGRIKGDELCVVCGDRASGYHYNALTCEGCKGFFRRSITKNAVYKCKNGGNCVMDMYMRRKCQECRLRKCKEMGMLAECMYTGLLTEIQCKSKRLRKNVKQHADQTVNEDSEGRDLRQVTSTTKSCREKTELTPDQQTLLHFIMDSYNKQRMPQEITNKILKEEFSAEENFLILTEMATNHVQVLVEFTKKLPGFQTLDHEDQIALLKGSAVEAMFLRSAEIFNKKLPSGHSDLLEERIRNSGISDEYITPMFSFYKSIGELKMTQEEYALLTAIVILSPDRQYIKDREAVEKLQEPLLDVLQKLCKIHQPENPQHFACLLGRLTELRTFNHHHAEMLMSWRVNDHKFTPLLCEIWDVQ
# Procedure, shortened: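 Antagonist mode: titrated compounds tested against chenodeoxycholic acid stimulation (normalized to 50 uM CDCA and DMSO) in GeneBLAzer HEK293T cells for 16 h. Beta-lactamase read by CCF4 fluorescence; IC50 from Hill fits.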
# [4] = biological target: Bile acid receptor (Homo sapiens) (UniProt Q96RI1); assay: qHTS assay for small molecule agonists of farnesoid X receptor signaling (AID 588527); conditions: HEK293T FXR-UAS-bla, beta-lactamase ratio, 16 h; stronger effect = higher value;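 also: 0% = vehicle basal and 100% = reference agonist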
# Procedure, shortened: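 FXR-UAS-bla HEK293T cells (10% dialyzed FBS) preincubated 5-7 h at 37 C, then compounds at up to 92 uM for 16 h at 37 C. CCF4 beta-lactamase read-out after 2 h RT. Normalized to chenodeoxycholic acid (100 uM) and DMSO; Hill fit gave EC50 and efficacy.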
# [5] = biological target: Glucocorticoid receptor (Homo sapiens) (UniProt P04150); assay: qHTS assay for small molecule agonists of glucocorticoid receptor signaling (AID 588532; active = well fitted curve in the direction sought with a large enough effect in the signal ratio, with a control signal flat; the % refers to the signal ratio;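 also: 100% = dexamethasone at 0.1 µM and 0% = DMSO only wells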); conditions: HeLa MMTV-bla, beta-lactamase ratio, agonist, 18 h; stronger effect = higher value; percent of dexamethasone control, DMSO zero
# Chain of Glucocorticoid receptor (Homo sapiens) (P04150 whole entry, looked up): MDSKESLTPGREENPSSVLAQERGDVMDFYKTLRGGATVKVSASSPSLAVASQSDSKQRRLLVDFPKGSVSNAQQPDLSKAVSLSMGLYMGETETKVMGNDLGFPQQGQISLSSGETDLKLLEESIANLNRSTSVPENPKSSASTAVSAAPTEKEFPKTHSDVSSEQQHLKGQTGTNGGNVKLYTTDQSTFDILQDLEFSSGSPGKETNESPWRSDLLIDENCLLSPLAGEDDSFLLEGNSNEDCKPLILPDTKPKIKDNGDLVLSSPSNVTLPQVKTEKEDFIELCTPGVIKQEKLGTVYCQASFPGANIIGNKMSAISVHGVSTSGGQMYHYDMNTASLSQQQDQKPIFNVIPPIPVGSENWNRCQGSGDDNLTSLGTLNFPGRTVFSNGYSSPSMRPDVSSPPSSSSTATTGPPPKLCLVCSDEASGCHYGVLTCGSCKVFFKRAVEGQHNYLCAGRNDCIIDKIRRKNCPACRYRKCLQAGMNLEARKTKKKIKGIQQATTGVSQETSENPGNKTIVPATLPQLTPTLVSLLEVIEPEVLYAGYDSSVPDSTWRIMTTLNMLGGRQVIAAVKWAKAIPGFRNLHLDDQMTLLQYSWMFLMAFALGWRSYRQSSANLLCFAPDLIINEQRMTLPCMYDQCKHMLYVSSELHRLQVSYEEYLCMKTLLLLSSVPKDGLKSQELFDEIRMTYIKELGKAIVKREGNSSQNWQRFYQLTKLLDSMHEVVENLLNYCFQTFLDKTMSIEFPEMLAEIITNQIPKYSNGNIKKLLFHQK
# Procedure, shortened: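 MMTV-bla HeLa beta-lactamase reporter cells in 1% charcoal/dextran FBS medium, compounds up to 92 uM for 18 h at 37 C, CCF4 readout; normalized to 0.1 uM dexamethasone (100%), EC50 and efficacy from Hill fits.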
# [6] = biological target: Peroxisome proliferator-activated receptor delta (Homo sapiens) (UniProt Q03181); assay: qHTS assay for small molecule agonists of peroxisome proliferator-activated receptor delta signaling (AID 588534); conditions: HEK293T PPARdelta-UAS-bla, beta-lactamase ratio, 18 h; series mostly up to 76.7 µM;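 also: 0% = DMSO basal wells and 100% = positive control agonist at 10 µM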
# Chain of Peroxisome proliferator-activated receptor delta (Homo sapiens) (Q03181 whole entry, looked up): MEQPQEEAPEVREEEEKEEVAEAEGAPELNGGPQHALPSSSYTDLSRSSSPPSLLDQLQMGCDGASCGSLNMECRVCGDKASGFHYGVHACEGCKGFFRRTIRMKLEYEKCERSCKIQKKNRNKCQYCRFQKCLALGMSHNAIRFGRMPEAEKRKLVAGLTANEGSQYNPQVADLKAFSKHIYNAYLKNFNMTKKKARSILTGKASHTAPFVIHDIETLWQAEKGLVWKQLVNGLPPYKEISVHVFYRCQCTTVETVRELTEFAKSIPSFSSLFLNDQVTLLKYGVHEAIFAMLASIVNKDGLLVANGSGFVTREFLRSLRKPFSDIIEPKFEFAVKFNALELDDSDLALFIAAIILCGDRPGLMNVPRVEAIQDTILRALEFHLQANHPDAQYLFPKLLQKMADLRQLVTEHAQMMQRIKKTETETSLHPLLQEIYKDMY
# Procedure, shortened: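 Titration series tested in agonist mode on beta-lactamase reporter cells; 18 hrs at 37 C after a 5 hr pre-incubation. Readout: CCF4 fluorescence, 2 hrs RT. Hill equation gives EC50 and maximal response.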
# [7] = qHTS assay for small molecule antagonists of peroxisome proliferator-activated receptor delta signaling (AID 588535; active = well fitted inhibition curve with a large enough effect in the signal ratio, with a control signal flat, not every such curve was filed as active; the % refers to the signal ratio;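 as to max response: cells co-treated with a PPAR-delta agonist as stimulator during compound exposure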); conditions: HEK293T PPARd-UAS-bla, beta-lactamase FRET ratio, 18 h; 460 nm channel
# Procedure, shortened: (§1)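 Beta-lactamase reporter read-out (405 nm excitation, 460/530 nm emission) after CCF4 loading for 2 hrs at RT. HEK293T PPAR-delta-UAS-bla cells, 2% charcoal/dextran FBS, compounds for 18 hrs at 37 C. Hill fit gave IC50 and efficacy.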
# [8] = biological target: Peroxisome proliferator-activated receptor delta (Homo sapiens) (UniProt Q03181); assay: as above; conditions: HEK293T PPARd-UAS-bla, beta-lactamase FRET ratio, 18 h; series mostly up to 76.7 µM
# Procedure, shortened: as §1
# [9] = biological target: Vitamin D3 receptor (Homo sapiens) (UniProt P11473); assay: qHTS assay for small molecule antagonists of vitamin D receptor signaling (AID 588541); conditions: HEK293T VDR-UAS-bla, beta-lactamase ratio, antagonist mode; series mostly up to 76.7 µM;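 also: receptor activated by calcitriol during compound treatment; % is scaled to controls: 0 for no effect and ±100 for the full control effect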
# Chain of Vitamin D3 receptor (Homo sapiens) (P11473 whole entry, looked up): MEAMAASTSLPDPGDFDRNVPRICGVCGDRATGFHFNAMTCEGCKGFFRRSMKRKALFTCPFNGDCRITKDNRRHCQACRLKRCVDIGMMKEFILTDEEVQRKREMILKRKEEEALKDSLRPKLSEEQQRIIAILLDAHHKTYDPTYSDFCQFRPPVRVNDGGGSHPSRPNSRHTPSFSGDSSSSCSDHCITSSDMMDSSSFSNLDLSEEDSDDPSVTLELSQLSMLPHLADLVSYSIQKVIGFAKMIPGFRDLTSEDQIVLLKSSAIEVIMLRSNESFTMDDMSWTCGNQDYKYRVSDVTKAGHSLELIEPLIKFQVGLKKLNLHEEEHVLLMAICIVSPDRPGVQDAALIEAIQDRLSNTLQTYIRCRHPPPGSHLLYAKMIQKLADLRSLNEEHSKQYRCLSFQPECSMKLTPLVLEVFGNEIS
# Procedure, shortened: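 VDR-UAS-bla HEK293T cells in 2% charcoal-stripped FBS were stimulated with 1-alpha,25-dihydroxyvitamin D3 (3 nM final) plus compound for 16 h at 37 C. The beta-lactamase CCF4 readout was normalized to 50 nM agonist and DMSO, and Hill fits gave IC50.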
# [10] = biological target: Vitamin D3 receptor (Homo sapiens) (UniProt P11473); assay: qHTS assay for small molecule agonists of vitamin D receptor signaling (AID 588543); conditions: HEK293T VDR-UAS-bla, beta-lactamase ratio, 16 h; series mostly up to 76.8 µM;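 also: 0% = DMSO basal and 100% = reference agonist control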
# Procedure, shortened: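 VDR-UAS-bla HEK293T cells, 2000/well, 2% charcoal-stripped FBS; compound titration 16 h at 37 C; CCF4 beta-lactamase ratio read. Normalized to 50 nM 1-alpha,25-dihydroxyvitamin D3 (100%) and DMSO; Hill fit gives EC50, efficacy.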
# [11] = qHTS assay for small molecule agonists of retinoid X receptor alpha signaling (AID 588544); conditions: HEK293T RXRa-UAS-bla, beta-lactamase reporter, 18 h; 530 nm emission
# [12] = biological target: Estrogen receptor (Homo sapiens) (UniProt P03372); assay: qHTS assay for small molecule antagonists of estrogen receptor alpha signaling (AID 588513; active = well fitted curve in the direction sought with a large enough effect in the signal ratio, with a control signal flat, not every such curve was filed as active; the % refers to the signal ratio; also: % is scaled to controls: 0 for no effect and ±100 for the full control effect); conditions: ER-alpha-UAS-bla HEK293, beta-lactamase ratio, antagonist mode; series mostly up to 76.9 µM
# Chain of Estrogen receptor (Homo sapiens) (P03372 whole entry, looked up): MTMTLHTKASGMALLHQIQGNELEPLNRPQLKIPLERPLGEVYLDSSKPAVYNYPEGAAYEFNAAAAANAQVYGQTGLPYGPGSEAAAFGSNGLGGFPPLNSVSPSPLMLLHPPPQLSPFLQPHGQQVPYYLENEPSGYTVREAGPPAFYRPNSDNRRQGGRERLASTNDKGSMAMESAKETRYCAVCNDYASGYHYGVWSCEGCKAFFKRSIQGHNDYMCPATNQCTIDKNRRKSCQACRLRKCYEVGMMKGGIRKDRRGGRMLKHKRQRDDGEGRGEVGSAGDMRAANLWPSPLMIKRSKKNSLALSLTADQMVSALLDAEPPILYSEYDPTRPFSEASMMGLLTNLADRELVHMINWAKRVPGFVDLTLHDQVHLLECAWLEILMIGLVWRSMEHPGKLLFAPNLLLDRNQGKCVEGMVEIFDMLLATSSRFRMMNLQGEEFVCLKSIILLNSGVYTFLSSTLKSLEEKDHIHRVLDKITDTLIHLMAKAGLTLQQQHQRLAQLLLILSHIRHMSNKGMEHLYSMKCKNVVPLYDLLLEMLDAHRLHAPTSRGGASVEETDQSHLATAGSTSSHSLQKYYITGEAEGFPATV
# Procedure, shortened: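 ER-alpha-UAS-bla GripTite HEK 293 cells in 2% charcoal/dextran-treated FBS medium; compounds titrated (1:2, duplicate), then stimulated with 0.5 nM 17-beta-estradiol for 18 h at 37C. CCF4 beta-lactamase fluorescence; Hill-fit IC50 and efficacy.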
# [13] = biological target: Estrogen receptor (Homo sapiens) (UniProt P03372); assay: qHTS assay for small molecule agonists of estrogen receptor alpha signaling (AID 588514); conditions: ER-alpha-UAS-bla HEK293, beta-lactamase ratio, 18 h; series mostly up to 76.8 µM;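 also: 0% = vehicle only and 100% = reference agonist; nearly all actives have a fitted effect of over 70% in size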
# Procedure, shortened: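 Read-out: CCF4 fluorescence from a beta-lactamase reporter in ER-alpha-UAS-bla HEK 293 cells after 18 hrs of compound exposure at 37 C. Normalized to 20 nM 17-beta-estradiol (100%) and DMSO (0%).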
# [14] = biological target: Peroxisome proliferator-activated receptor gamma (Homo sapiens) (UniProt P37231); assay: qHTS assay for small molecule agonists of peroxisome proliferator-activated receptor gamma signaling (AID 588536; active = well fitted curve in the direction sought with a large enough effect in the signal ratio, with a control signal flat, not every such curve was filed as active; the % refers to the signal ratio;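 also: 0% = DMSO basal wells and 100% = rosiglitazone at 2 µM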); conditions: HEK293 PPARg-UAS-bla, beta-lactamase ratio, 16 h, percent of rosiglitazone response, DMSO as zero; series mostly up to 76.7 µM
# Chain of Peroxisome proliferator-activated receptor gamma (Homo sapiens) (P37231 whole entry, looked up): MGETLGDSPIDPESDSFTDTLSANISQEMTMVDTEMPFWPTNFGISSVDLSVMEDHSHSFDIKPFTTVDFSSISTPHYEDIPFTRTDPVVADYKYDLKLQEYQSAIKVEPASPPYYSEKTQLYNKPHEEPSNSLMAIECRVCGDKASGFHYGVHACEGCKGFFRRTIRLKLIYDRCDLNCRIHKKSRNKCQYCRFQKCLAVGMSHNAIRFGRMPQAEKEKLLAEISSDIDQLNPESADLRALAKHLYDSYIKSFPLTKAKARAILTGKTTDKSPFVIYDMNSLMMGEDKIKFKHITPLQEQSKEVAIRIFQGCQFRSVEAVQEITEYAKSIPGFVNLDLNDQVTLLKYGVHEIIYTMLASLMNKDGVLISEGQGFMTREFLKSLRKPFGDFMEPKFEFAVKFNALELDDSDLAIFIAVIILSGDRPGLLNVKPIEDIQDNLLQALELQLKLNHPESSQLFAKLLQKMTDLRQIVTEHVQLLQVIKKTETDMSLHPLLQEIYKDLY
# Procedure, shortened: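 Cells were plated and held 6–6.5 h at 37 C, then compounds were added as a titration series. After a further 16 h, CCF4 dye was loaded for 2 h at room temperature and emission at 460/530 nm recorded.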
# [15] = biological target: Peroxisome proliferator-activated receptor gamma (Homo sapiens) (UniProt P37231); assay: qHTS assay for small molecule antagonists of peroxisome proliferator-activated receptor gamma signaling (AID 588537; active = well fitted inhibition curve with a large enough effect in the signal ratio, with a control signal flat, not every such curve was filed as active; the % refers to the signal ratio; also: potency is read from the fitted curve at half-maximal effect); conditions: HEK293 PPARg-UAS-bla, beta-lactamase ratio, antagonist mode; series mostly up to 76.8 µM
# Procedure, shortened: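 Read-out: CCF4 fluorescence (ex 405, em 460/530 nm) after 2 h at RT. Cells were HEK293 carrying a UAS-bla reporter and treated 16 h at 37 C with compound plus rosiglitazone (50 nM final). Normalized to rosiglitazone and DMSO.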
# [16] = biological target: Thyroid hormone receptor beta (Homo sapiens) (UniProt P10828); assay: qHTS assay for small molecule agonists of thyroid hormone receptor beta signaling (AID 588545); conditions: TR-UAS-bla GripTite HEK 293, beta-lactamase ratio, agonist mode, 18 h, percent of T3 response, DMSO as zero; series mostly up to 76.7 µM;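 also: 0% = DMSO only and 100% = 10 nM T3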
# Chain of Thyroid hormone receptor beta (Homo sapiens) (P10828 whole entry, looked up): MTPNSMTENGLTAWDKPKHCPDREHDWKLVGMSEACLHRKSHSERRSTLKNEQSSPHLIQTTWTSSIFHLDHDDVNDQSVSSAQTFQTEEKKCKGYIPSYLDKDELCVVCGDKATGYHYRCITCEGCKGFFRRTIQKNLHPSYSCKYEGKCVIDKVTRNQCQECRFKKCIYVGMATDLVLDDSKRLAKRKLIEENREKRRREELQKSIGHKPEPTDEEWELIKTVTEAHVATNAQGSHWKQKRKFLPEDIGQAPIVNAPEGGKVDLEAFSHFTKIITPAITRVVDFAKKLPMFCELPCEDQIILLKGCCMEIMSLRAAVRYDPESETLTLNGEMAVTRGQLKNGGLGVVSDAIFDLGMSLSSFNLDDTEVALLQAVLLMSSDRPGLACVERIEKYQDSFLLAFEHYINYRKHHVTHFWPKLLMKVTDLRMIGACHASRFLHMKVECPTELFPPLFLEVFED
# Procedure, shortened: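 Beta-lactamase reporter activity under TR response element control is measured in HEK 293 cells after 18 hrs compound exposure. Signal is ratiometric CCF4 fluorescence, 460/530 nm.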
# [17] = qHTS assay for small molecule antagonists of retinoid X receptor alpha signaling (AID 588546; active = well fitted inhibition curve with a large enough effect in the signal ratio, with a control signal flat, not every such curve was filed as active; the % refers to the signal ratio); conditions: HEK293T RXRa-UAS-bla, beta-lactamase ratio, antagonist mode; measured here: W530 green channel, cytotoxicity proxy
# Procedure, shortened: (§2)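 Beta-lactamase reporter inhibition, read as CCF4 fluorescence ratio (ex 405, em 460/530 nm) after 2 h at RT. HEK293T UAS-bla cells, 2500/well, were stimulated with 9-cis-RA at 500 or 100 nM final alongside test compound for 18 h at 37 C.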
# [18] = biological target: Retinoic acid receptor RXR-alpha (Homo sapiens) (UniProt P19793); assay: as above; conditions: HEK293T RXRa-UAS-bla, beta-lactamase ratio, antagonist mode
# Chain of Retinoic acid receptor RXR-alpha (Homo sapiens) (P19793 whole entry, looked up): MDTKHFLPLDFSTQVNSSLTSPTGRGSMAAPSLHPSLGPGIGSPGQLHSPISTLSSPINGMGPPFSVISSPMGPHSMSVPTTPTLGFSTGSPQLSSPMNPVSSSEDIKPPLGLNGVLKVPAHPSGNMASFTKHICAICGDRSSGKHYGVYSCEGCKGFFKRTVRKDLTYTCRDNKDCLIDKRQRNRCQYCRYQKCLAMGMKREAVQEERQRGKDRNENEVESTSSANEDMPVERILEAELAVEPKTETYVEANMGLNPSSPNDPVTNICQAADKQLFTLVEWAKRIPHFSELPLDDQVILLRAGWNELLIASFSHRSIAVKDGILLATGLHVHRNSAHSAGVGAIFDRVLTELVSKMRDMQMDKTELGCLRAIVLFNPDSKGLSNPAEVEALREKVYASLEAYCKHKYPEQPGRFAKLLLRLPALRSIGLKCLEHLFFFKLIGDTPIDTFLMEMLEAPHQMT
# Procedure, shortened: as §2
# [19] = biological target: Thyroid hormone receptor beta (Homo sapiens) (UniProt P10828); assay: qHTS assay for small molecule antagonists of thyroid hormone receptor beta signaling (AID 588547; active = well fitted inhibition curve with a large enough effect in the signal ratio, with a control signal flat, not every such curve was filed as active; the % refers to the signal ratio); conditions: TR-UAS-bla HEK293, beta-lactamase ratio, antagonist mode, 18 h
# Procedure, shortened: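 TR-UAS-bla GripTite HEK293 cells in 2% charcoal/dextran FBS medium; compounds 0.59 nM to 92 uM with T3 at 0.4nM final, 18 h at 37 C. Beta-lactamase read by CCF4 fluorescence (460/530 nm); Hill fits gave IC50 and efficacy.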
# [20] = biological target: Glucocorticoid receptor (Homo sapiens) (UniProt P04150); assay: qHTS assay for small molecule antagonists of glucocorticoid receptor signaling (AID 588533; active = well fitted inhibition curve with a large enough effect in the signal ratio, with a control signal flat, not every such curve was filed as active; the % refers to the signal ratio; also: % is scaled to controls: 0 for no effect and ±100 for the full control effect); conditions: HeLa MMTV-bla, GRE beta-lactamase ratio, antagonist mode, 18 h; series mostly up to 76.8 µM
# Procedure, shortened: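 Antagonist-mode qHTS: compound titrations added to GRE-bla HeLa cells, then dexamethasone 2 nM final; 18 h, 37 C. CCF4 FRET fluorescence normalized to dexamethasone and DMSO; IC50 from Hill fit.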
smiles,measurement,setting,value
CC(C)(C)CC(C)(C)c1ccc(O)cc1,activation,[1],2.26% (inactive)
same,outcome,[2],inactive
same,Potency,[3],inactive
same,activation,[4],3.19% (inactive)
same,activation,[5],4.7% (inactive)
same,outcome,[6],inactive
same,max response,[7],-1.27%
same,outcome,[8],inactive
same,outcome,[9],inactive
same,outcome,[10],inactive
same,max response,[11],-53.5%
O=C(CCCN1CCC(O)(c2ccc(Cl)cc2)CC1)c1ccc(F)cc1,activation,[4],-8.42% (inactive)
c1ccc2c(c1)Nc1ccccc1S2,outcome,[12],inactive
same,Potency,[13],inactive
same,outcome,[6],inactive
same,max response,[7],32.2% and -35%
same,outcome,[8],inactive
same,outcome,[14],inactive
same,Potency,[15],inactive and 39.8 µM (active)
same,max response,[11],2.15% and 8.42%
same,outcome,[16],inactive
same,max response,[17],-11.1% and -4.36%
same,max response,[18],11.2% (inactive) and 0.985% (inactive)
same,activity change % (negative = inhibition),[19],5.64% (inactive) and -8.66% (inactive)
COC1=CC(=O)C[C@@H](C)[C@]12Oc1c(Cl)c(OC)cc(OC)c1C2=O,activation,[4],0.423% (inactive)
NC(=Nc1ccccc1)Nc1ccccc1,outcome,[12],inactive
same,activation,[4],-1.85% (inactive) and 0.0042% (inactive)
same,activation,[5],-8.4% (inactive)
same,outcome,[6],inactive
N[C@@H](Cc1ccc(N(CCCl)CCCl)cc1)C(=O)O,Potency,[3],39.8 µM (active)
same,activation,[4],0.124% (inactive)
same,activation,[5],7.11% (inactive) and 5.34% (inactive)
same,Potency,[20],inactive
O=c1[nH]cc(F)c(=O)[nH]1,activation,[4],-1.24% (inactive)
same,outcome,[6],inactive
OCCOc1ccccc1,outcome,[12],inactive
same,Potency,[13],inactive
same,Potency,[3],inactive
same,activation,[4],0.0237% (inactive) and -6.3% (inactive) and -0.639% (inactive)
same,activation,[5],0.307% (inactive) and -9.57% (inactive) and -3.52% (inactive)
same,Potency,[20],inactive
same,outcome,[6],inactive
same,max response,[7],16.7% and 12.5% and -5.77%
same,outcome,[8],inactive
same,outcome,[14],inactive
same,Potency,[15],inactive
same,outcome,[9],inactive
same,outcome,[10],inactive
same,max response,[11],-2.94% and -12.9% and -4.25%
same,outcome,[16],inactive
same,max response,[17],-0.71% and -11.6% and -11.4%
same,max response,[18],15.3% (inactive) and -5.21% (inactive) and -13.9% (inactive)
same,activity change % (negative = inhibition),[19],12.7% (inactive) and 7.54% (inactive) and 6.22% (inactive)
CCC1(c2ccccc2)C(=O)NCNC1=O,activation,[4],-0.167% (inactive) and -0.256% (inactive)
Cc1ccc(C)c(OCCCC(C)(C)C(=O)O)c1,activation,[4],-2.62% (inactive) and -0.135% (inactive)
same,outcome,[6],inactive
Cc1ccnc2c1NC(=O)c1cccnc1N2C1CC1,activation,[4],5.2% (inactive)
same,outcome,[6],inactive
CC1(C)NC(=O)N(c2ccc([N+](=O)[O-])c(C(F)(F)F)c2)C1=O,activation,[4],0.399% (inactive)
CN(C)CCOC(C)(c1ccccc1)c1ccccn1 (stereo unspecified),activation,[4],-1.68% (inactive)
same,outcome,[6],inactive
